Shown are actives, neighbours in structure and some others; about 4% of the full set was active somewhere.
Peg3 promoter: Peg3 promoter activity inhibition. HeLa PEG-Prom luciferase reporter, luminescence, overnight. inhibition, % at 20 µM. 360,000 compounds, 1.7% hits. AID 588405;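 active = inhibition of at least 50% at 20 µM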
HIF-2a block: inhibitors of HIF-2a. inhibition, % at 18.8 µM. 360,000 compounds, 0.72% hits. AID 624352. 786-0 RCC cells HIF-2a reporter, luciferase luminescence, overnight;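 active = inhibition of the luminescence signal of 40% or more relative to plate controls, in a single-dose primary screen at 18.75 µM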
KKLEB cytotox: counter-screen for CF NF-kB inhibitors: cytotoxicity; 360,000 compounds, 0.36% hits; AID 602141; activity change (cytotoxicity), % at 5 µM; KKLEB CF airway cells viability, ATPlite luminescence, overnight; stronger effect = lower value; cells stimulated with P. aeruginosa culture filtrate;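 active = corrected activity change at or below -50% at 5 µM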
CF NFkB block: blocks PAF-induced NF-kB reporter in cystic fibrosis cells; KKLEB NF-kB-GFP reporter, GFP fluorescence overnight; inhibition, % at 5 µM; 360,000 compounds, 0.86% hits; AID 588850;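 active = at least 50% inhibition at 5 µM, scaled per plate between neutral and stimulator controls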;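 note: PAF is a Pseudomonas aeruginosa culture filtrate used as stimulus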
TWEAK-Fn14 inh: blocks TWEAK-Fn14 interaction in a reporter cell assay. TWEAK-stimulated Fn14 reporter cells, luciferase luminescence, 8 h. inhibition, % at 10 µM. 360,000 compounds, 2% hits. AID 1159606; in the data active = inhibition above about 50%
TROY NFkB inh: inhibitors of TROY-dependent NF-kB signaling. inhibition, % at 10 µM. 360,000 compounds, 0.98% hits. AID 1347056. Q293 LMP1-TROYcd NF-kB luciferase reporter, 4 h;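 active = compounds whose plate-normalised and pattern-corrected inhibition of the luciferase reporter signal at the single screening dose is 50% or more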
Large screens that a line does not name were inactive.

Cc1cc(/C=C2\C(=N)N3N=C(C(C)C)SC3=NC2=O)c(C)n1Cc1ccccc1	none
O=C1c2ccccc2-c2nc3ccccc3nc21	none
CCCCCCCCN1C(=O)[C@H](CC(=O)NCCCCc2ccccc2)C[C@@]2(C(=O)OCC)CCCC=C12	none (no result: Peg3 promoter, KKLEB cytotox, CF NFkB block)
O=C(c1cc(Cl)nc2ccccc12)N1CCN(S(=O)(=O)c2cccc(F)c2)CC1	none
COc1ccccc1-c1nnc2sc(-c3ccc(N(C)C)cc3)nn12	CF NFkB block 52.6
CCCS(=O)(=O)c1c(S(=O)(=O)CCC)c2c(C)cccn2c1C(N)=O	none
O=C(NCCc1ccccc1)c1ccc([N+](=O)[O-])cc1	TWEAK-Fn14 inh 58
CC1CCC(NC(=O)COC(=O)c2ccco2)CC1 (centres undefined)	none
COc1ccccc1-c1cc(C(F)(F)F)nc(S(=O)(=O)CCCC(=O)NC(C)C)n1	Peg3 promoter 113, HIF-2a block 90, KKLEB cytotox -94, CF NFkB block 88
O=C(CCN1C(=O)/C(=C/c2cccs2)SC1=S)Nc1cccc(O)c1	TROY NFkB inh 54
O=S(=O)(c1cccc(NC(=S)N2CCN(c3cccc(Cl)c3)CC2)c1)C(F)F	TWEAK-Fn14 inh 83
OCCOCCNc1ncnc2c1cnn2-c1ccc(Cl)cc1	none
O=C(Nc1ccccc1C(=O)NCCCN1CCOCC1)c1ccc(F)cc1F	none
O=[N+]([O-])c1ccc(C=CC=Cc2ccccc2)cc1	none
Cc1cc(C)c(S(=O)(=O)Nc2ccc3c4c(cccc24)CC3)c(C)c1	CF NFkB block 57
O=C(c1ccc2c(=O)n(CCc3ccccc3)c(=O)[nH]c2c1)N1CCN(c2ccccc2)CC1	none
O=C(CN1C(=O)C2C3C=CC(C3)C2C1=O)OCC(=O)c1ccc(Cl)c([N+](=O)[O-])c1 (centres undefined)	none
COc1ccc(Nc2ncc(C(=O)N3CCN(c4ccc(F)cc4)CC3)c3ccccc23)cc1	Peg3 promoter 59.5, TWEAK-Fn14 inh 53.5
O=C(Nc1cnc2sccn2c1=O)c1ccc(Cl)cc1Cl	TWEAK-Fn14 inh 56
N#CCc1nc(-c2cc3ccccc3oc2=O)cs1	none
Cc1nn(-c2ccccc2)c(N2CCCC2)c1/C=N/NC(=S)Nc1ccccc1F	TROY NFkB inh 64.5
Cc1ccccc1C(=O)NCC(=O)OCCOc1ccc(C(C)C)c(C)c1	none
O=C(O)Cc1cn(-c2ccccc2)nc1-c1ccccc1	none
O=C(Nc1cccc(-c2cscn2)c1)C1CCN(Cc2ccccn2)CC1	none
COC1=CC(=O)C(OC)=C(OC)C1=O	Peg3 promoter 62.6, CF NFkB block 58.5
COC(=O)c1cc(S(=O)(=O)NCCc2ccc(Cl)cc2)c[nH]1	CF NFkB block 51
O=C(c1ccc2c(=O)n(CCc3ccccc3)c(=O)[nH]c2c1)N1CCN(c2ccc(F)cc2)CC1	TWEAK-Fn14 inh 74.4, TROY NFkB inh 57.7
CC(C)(C)C1=CC(O)(c2ccccc2)C=C(C(C)(C)C)C1=O	Peg3 promoter 78
O=c1c2ccccc2oc2c1ccc1ccccc12	none
COc1ccccc1CC(O)CC1c2c(cc3c(c2OC)OCO3)CCN1C (centres undefined)	none
COC(=O)[C@@]12C[C@@H](CC(=O)N3CCN(C(=O)C4CC4)CC3)C(=O)N(Cc3ccco3)C1=CCC(C)(C)C2	none (no result: Peg3 promoter, KKLEB cytotox, CF NFkB block, TWEAK-Fn14 inh, TROY NFkB inh)
COc1ccc(/C=C(/C(=O)c2cccs2)N2C=CC=CC2=C(C#N)C#N)cc1	Peg3 promoter 94
COc1cccc(CNCCNC(=O)c2nonc2N)c1	none
COc1ccccc1N1CCN(C(=O)CCCn2c(=S)[nH]c3ccccc3c2=O)CC1	Peg3 promoter 68
Cc1ccccc1CN1CCN(C2CCC2)CC1CCO (centres undefined)	none
COc1ccc(C(C(=O)NC2CCCCC2)N(C(=O)c2cccs2)c2ccc3c(c2)OCO3)cc1 (centres undefined)	KKLEB cytotox -70
Cc1ccnc(NC(=O)c2cccc(S(=O)(=O)N3CCN(c4ccccc4)CC3)c2)c1	TWEAK-Fn14 inh 72
CO[C@H]1C=CO[C@@]2(C)Oc3c(C)c(O)c4c(O)c(c(C=NN5CCN(C)CC5)c(O)c4c3C2=O)NC(=O)C(C)=CC=C[C@H](C)[C@H](O)[C@@H](C)[C@@H](O)[C@@H](C)[C@H](OC(C)=O)[C@@H]1C	none
COc1ccc(NC(=O)c2cc3c([nH]c4ccccc43)c(C)n2)cc1	none
Cc1cc(C)nc(OC(C(=O)O)C(OCCc2ccccc2)(c2ccc(F)cc2)c2ccc(F)cc2)n1 (centres undefined)	none
Clc1cccc(Cc2c(-c3ccco3)nc3c4ccccc4ccn23)c1	TWEAK-Fn14 inh 69 (no result: Peg3 promoter, KKLEB cytotox, CF NFkB block)
COCCn1c(=O)[nH]c2cc(C(=O)N3CCN(c4ccc(Cl)cc4)CC3)ccc2c1=O	none
COc1ccc(NC(=O)N2CCCc3ccccc32)c(OC)c1	TWEAK-Fn14 inh 51, TROY NFkB inh 70
O=C(Nc1cc(S(=O)(=O)N2CCCCC2)ccc1Cl)c1ccc(F)cc1	none
O=C(O)c1ccc2c(c1)C(=O)N(c1cccc3ccccc13)C2=O	none
CC(C)C(=O)NC(c1ccco1)c1ccc2cccnc2c1O (centres undefined)	Peg3 promoter 53
Cc1cccnc1NC(=O)c1cc2ccccc2oc1=O	TWEAK-Fn14 inh 80
CC(NC(=O)Cn1ncc(Cl)c(Cl)c1=O)C12CC3CC(CC(C3)C1)C2 (centres undefined)	Peg3 promoter 97, HIF-2a block 91, KKLEB cytotox -78, CF NFkB block 84, TWEAK-Fn14 inh 103, TROY NFkB inh 87
COc1ccc(C(=O)O/N=C(\N)c2ccccc2)c(OC)c1	TWEAK-Fn14 inh 86, TROY NFkB inh 77
O=[N+]([O-])c1ccc2c(c1)Cc1cc(F)ccc1-2	none
COc1ccc(NC(=O)O/N=C/c2c(C)nn(C(C)(C)C)c2C)cc1	TROY NFkB inh 65
Nc1c(C(=O)NCCN2CCOCC2)c2nc3ccccc3nc2n1CCc1ccccc1F	none
C/C(=N/OC(=O)c1ccc(C)cc1)c1cccs1	TROY NFkB inh 62
CC(C)(C)c1ccc(C(=O)NCCc2ccccc2)cc1	TWEAK-Fn14 inh 59
COc1ccc(C(=O)NCCCCc2ccccc2)cc1	none
CCOC(=O)CN(c1sc(C)c(C)c1C(=O)OCC)S(=O)(=O)c1ccc(C)cc1	none
Clc1ccccc1-c1nc(-c2ccccc2)n[nH]1	none
Nn1c(SCC(=O)Nc2cccc(Br)c2)nnc1C1CC1	none
COc1ccc(-n2ncc3c(N4CCC(C)CC4)ncnc32)cc1	TWEAK-Fn14 inh 66, TROY NFkB inh 69
N#Cc1c(N)n(CCc2ccc(F)cc2)c2nc3ccccc3nc12	TWEAK-Fn14 inh 62.6 (no result: TROY NFkB inh)
